Measurements from PubChem BioAssay (Tox21).
Records with an inconclusive call do not appear. Entries that show only a call come without a potency. The source made the active and inactive calls. Calls follow the shape of the full dose curve.

These molecules were tested against Muscarinic acetylcholine receptor M1 (Homo sapiens) (UniProt P11229) (assay: Cholinergic receptor muscarinic 1 (CHRM1) small molecule antagonists, cell-based qHTS assay (AID 1963588; also: nearly all actives have a fitted effect of over 40% in size)). Details: CHRM1-CHO antagonist mode, calcium flux fluorescence; series mostly up to 61.5 µM.
Sequence of Muscarinic acetylcholine receptor M1 (Homo sapiens) (P11229 whole entry, looked up): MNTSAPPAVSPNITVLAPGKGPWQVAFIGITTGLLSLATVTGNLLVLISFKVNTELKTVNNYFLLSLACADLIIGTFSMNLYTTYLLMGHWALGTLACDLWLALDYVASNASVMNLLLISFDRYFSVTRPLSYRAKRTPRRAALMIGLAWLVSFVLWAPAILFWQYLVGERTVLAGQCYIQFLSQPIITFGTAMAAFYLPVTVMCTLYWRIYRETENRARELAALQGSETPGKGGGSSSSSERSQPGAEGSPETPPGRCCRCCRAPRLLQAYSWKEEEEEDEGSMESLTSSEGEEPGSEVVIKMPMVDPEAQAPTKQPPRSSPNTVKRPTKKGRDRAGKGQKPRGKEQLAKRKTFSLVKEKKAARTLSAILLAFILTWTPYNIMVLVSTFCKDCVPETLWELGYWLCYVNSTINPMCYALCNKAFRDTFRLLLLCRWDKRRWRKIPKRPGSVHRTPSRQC
Description: National Center for Advancing Translational Sciences [NCATS]
Division of Preclinical Innovation [DPI]
U.S. Environmental Protection Agency [EPA]
National Institutes of Environmental Health Sciences [NIEHS]
National Toxicology Program [NTP]
U.S. Food and Drug Administration [FDA]
The CHRM1 is a muscarinic receptor. This receptor plays a crucial role in learning and memory processes and has long been identified as a promising therapeutic target for the improvement of cognitive decline in Alzheimer's disease (AD). The CHRM1-CHO cell line stably expressing human muscarinic acetylcholine receptor M1 (CHRM1) can be used for screening agonists and antagonists of interactions between CHRM1 and its ligands. The CHRM1-CHO Calcium Flux Assay is a homogeneous fluorescence-based assay for detecting the intracellular calcium level using FDSS kinetic plate reader system.
Tox21 Assay Protocol Summary:
CHRM1-CHO cells were dispensed at 1000 cells/3uL/well in 1536-well black-clear bottom plates using a Multidrop Dispenser. After the assay plates were incubated at a 37 C/5% CO2 incubator for 18 h, 3 uL of Dye Loading Buffer was transferred to the assay plate by a Flying Reagent Dispenser. The assay plates were incubated at 37 C for 1h. For antagonist mode, 23 nL of compounds dissolved in DMSO, positive controls or DMSO only was transferred to the assay plate by a pin tool. After 5 min incubation at room temperature, 1.5 uL of acetylcholine at 50nM was added to each well. The fluorescence intensity in the plates was measured using FDSS 7000EX kinetic plate reader for 3 min at 1 sec intervals. Each test compound was measured at 15 concentrations in three independent runs.

SMILES	Potency
O=C(O)c1cccc(Cl)c1Cl	inactive
CCOC(=S)SSC(=S)OCC	inactive
N=C(N)c1ccc2cc(OC(=O)c3ccc(N=C(N)N)cc3)ccc2c1	inactive
c1ccc(CSCc2ccccc2)cc1	inactive
CC(=O)NCCO	inactive
Nc1ccc([N+](=O)[O-])c(C(F)(F)F)c1	inactive
O=C(O)c1ccc(OCCCOc2ccc(C(=O)O)cc2)cc1	inactive
CC/C=C\CC1=C(C)CCC1=O	inactive
CCCCCCc1ccc(-c2ccc(C#N)cc2)cc1	inactive
CC1=C(C=O)C(C)(C)CC=C1	inactive
Cc1ccccc1C(N)=O	inactive
CCC(C(=O)OCCOCCN(CC)CC)c1ccccc1 (stereo not given)	inactive
FC(F)(F)c1ccccc1-n1ccnc1	inactive
CC(=O)c1ccc2ccccc2c1	inactive
Cc1ccccc1S(N)(=O)=O	inactive
C/C=C(\C)C(=O)OC/C=C(\C)CCC=C(C)C	inactive
O=S1(=O)OC(c2ccc(O)cc2)(c2ccc(O)cc2)c2ccccc21	inactive
C[C@@H]1O[C@@H](OC[C@H]2O[C@@H](Oc3c(-c4ccc(O)c(O)c4)oc4cc(O)cc(O)c4c3=O)[C@H](O)[C@@H](O)[C@@H]2O)[C@H](O)[C@H](O)[C@H]1O	inactive
CC(C)(C)c1ccc(S)cc1	inactive
CCC(C)(C)C1CCCCC1OC(C)=O (stereo not given)	inactive

SMILES	Potency
NC(=O)C1CO1 (stereo not given)	inactive
CC1(C)[C@@H]2CC[C@@]1(C)[C@H](O)C2	inactive
CCCCC/C=C/C=C/C=O	inactive
NC(=O)c1cccc([N+](=O)[O-])c1	inactive
CCC(C)C1CCCCC1=O (stereo not given)	inactive
COCC(O)CO (stereo not given)	inactive
OCC(CO)N[C@H]1C[C@](O)(CO)[C@@H](O)[C@H](O)[C@H]1O	inactive
Nc1cc(C(Cl)=C(Cl)Cl)c(S(N)(=O)=O)cc1S(N)(=O)=O	inactive
CCc1occc(=O)c1O	inactive
C=C1C[C@H]2[C@@H]3C=C(C)C4=CC(=O)CC[C@]4(C)[C@H]3CC[C@]2(C)[C@@]1(OC(C)=O)C(C)=O	inactive
CCOC(/C=C(\C)CCC=C(C)C)OCC	inactive
CCOC(=O)c1ccc(C)cc1	inactive
CCn1cc(C(=O)O)c(=O)c2cc3c(cc21)OCO3	inactive
C/C(Cl)=C/CCl	inactive
Oc1ccc(Sc2ccc(O)cc2)cc1	inactive
CCCCCc1cccc(=O)o1	inactive
CCc1ccc(C)nc1	inactive
CC(C)CNCC(C)C	inactive
CC/C=C\C/C=C\C/C=C\CCCCCCCC(=O)O	inactive
Cc1occc1S	inactive
